Data: the supplement of paper PMC11732987, “Enantioselective OTUD7B fragment discovery through chemoproteomics screening and high-throughput optimisation” (Communications Chemistry, 2025)

How the values were obtained:
Test in all cases: log2 ratio of Biotin-Ahx-Ub-VS probe labelling (fragment/DMSO); higher = less target engagement (more negative = stronger competition), active = hit call of the paper (q ≤ 0.05, log2 ratio ≤ -1)
Settings in all cases: compound concentration: 200 uM; treatment time: 3 h
USP42 = target: T1, USP42 (UniProt Q9H9J4)
T1 sequence (whole entry): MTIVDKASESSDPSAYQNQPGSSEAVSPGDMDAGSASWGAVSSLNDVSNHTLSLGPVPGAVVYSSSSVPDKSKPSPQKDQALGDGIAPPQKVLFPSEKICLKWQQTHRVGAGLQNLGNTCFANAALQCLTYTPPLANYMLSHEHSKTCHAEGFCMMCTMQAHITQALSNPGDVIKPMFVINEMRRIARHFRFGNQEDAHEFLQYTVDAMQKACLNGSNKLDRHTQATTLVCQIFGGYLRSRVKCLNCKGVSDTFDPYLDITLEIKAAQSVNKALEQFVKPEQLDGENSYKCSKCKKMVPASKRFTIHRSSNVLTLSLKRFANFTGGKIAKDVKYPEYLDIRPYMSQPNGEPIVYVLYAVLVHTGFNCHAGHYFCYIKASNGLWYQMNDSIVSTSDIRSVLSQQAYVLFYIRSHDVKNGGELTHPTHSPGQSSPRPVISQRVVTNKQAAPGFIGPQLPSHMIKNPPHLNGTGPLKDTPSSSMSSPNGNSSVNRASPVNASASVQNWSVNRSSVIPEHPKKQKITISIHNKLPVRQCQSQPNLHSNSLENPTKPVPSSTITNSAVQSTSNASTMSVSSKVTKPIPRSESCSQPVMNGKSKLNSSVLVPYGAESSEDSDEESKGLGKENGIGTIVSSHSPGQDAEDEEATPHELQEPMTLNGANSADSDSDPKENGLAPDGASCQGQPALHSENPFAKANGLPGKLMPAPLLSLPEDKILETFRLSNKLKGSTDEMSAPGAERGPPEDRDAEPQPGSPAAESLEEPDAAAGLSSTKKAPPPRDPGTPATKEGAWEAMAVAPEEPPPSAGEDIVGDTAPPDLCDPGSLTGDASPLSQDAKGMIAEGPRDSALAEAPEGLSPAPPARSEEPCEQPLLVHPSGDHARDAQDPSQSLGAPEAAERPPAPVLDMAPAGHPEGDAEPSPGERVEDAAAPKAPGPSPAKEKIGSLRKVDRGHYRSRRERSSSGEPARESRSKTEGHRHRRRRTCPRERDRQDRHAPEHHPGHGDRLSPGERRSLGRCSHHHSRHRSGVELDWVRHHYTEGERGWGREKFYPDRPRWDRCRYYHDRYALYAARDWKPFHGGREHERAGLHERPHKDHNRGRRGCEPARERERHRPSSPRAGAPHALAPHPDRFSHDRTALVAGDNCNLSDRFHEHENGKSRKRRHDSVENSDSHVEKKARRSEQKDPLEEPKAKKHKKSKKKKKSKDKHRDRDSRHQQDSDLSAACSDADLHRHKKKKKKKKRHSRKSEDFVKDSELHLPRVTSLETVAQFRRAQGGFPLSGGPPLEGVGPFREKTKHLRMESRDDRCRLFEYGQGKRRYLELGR
Summary of the method: (§1)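 Fragment (200 µM) or vehicle was incubated for 3 h with triplicate HEK293T lysate samples of 495 µg, which were then treated with Biotin-Ahx-Ub-VS at 0.5 µM final for 1 h. Labelled DUBs were enriched on NeutrAvidin, digested with LysC and trypsin, and analysed by diaPASEF LC-MS/MS. Values are average log2 fragment/vehicle ratios from an unpaired t-test on global-median-normalised Spectronaut label-free quantities, using proteins with ≥2 unique peptides.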

USP46 = USP46 (UniProt P62068)
Summary of the method: as §1

USP47 = target: T2, USP47 (UniProt Q96K76)
T2 sequence (whole entry): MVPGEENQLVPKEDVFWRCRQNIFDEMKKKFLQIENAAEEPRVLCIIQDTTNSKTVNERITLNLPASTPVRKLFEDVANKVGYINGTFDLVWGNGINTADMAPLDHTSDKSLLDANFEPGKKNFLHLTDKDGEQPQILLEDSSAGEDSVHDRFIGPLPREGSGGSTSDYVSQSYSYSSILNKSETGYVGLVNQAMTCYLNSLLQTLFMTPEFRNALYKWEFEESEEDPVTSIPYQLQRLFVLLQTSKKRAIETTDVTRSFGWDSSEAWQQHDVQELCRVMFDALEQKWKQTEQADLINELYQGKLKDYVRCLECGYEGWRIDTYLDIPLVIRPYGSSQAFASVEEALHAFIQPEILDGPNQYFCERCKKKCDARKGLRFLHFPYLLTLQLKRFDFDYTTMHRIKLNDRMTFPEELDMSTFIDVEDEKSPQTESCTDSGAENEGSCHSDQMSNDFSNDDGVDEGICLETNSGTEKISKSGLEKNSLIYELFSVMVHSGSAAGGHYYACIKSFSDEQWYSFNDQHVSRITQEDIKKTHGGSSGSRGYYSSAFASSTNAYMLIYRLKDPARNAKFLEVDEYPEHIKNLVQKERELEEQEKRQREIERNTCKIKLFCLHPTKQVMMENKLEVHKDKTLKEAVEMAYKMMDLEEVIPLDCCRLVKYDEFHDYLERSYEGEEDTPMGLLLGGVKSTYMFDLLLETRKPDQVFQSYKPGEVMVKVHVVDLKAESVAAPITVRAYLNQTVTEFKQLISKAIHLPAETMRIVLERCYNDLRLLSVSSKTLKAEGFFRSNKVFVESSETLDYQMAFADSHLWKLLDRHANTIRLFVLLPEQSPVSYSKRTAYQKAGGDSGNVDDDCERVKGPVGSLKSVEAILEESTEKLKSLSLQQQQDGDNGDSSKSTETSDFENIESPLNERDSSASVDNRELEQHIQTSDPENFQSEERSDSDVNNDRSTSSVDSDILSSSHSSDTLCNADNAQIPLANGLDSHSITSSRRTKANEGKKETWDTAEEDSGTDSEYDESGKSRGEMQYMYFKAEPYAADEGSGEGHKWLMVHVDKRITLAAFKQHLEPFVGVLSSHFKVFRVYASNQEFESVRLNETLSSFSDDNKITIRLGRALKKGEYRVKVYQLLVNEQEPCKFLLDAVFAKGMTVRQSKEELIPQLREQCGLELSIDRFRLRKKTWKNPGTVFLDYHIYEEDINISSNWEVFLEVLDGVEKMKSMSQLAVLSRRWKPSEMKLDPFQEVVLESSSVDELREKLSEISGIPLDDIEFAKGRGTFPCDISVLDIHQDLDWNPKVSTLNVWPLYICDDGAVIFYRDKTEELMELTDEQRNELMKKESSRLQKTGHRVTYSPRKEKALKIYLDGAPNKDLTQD
Summary of the method: as §1

USP48 = target: T3, USP48 (UniProt Q86UV5)
T3 sequence (whole entry): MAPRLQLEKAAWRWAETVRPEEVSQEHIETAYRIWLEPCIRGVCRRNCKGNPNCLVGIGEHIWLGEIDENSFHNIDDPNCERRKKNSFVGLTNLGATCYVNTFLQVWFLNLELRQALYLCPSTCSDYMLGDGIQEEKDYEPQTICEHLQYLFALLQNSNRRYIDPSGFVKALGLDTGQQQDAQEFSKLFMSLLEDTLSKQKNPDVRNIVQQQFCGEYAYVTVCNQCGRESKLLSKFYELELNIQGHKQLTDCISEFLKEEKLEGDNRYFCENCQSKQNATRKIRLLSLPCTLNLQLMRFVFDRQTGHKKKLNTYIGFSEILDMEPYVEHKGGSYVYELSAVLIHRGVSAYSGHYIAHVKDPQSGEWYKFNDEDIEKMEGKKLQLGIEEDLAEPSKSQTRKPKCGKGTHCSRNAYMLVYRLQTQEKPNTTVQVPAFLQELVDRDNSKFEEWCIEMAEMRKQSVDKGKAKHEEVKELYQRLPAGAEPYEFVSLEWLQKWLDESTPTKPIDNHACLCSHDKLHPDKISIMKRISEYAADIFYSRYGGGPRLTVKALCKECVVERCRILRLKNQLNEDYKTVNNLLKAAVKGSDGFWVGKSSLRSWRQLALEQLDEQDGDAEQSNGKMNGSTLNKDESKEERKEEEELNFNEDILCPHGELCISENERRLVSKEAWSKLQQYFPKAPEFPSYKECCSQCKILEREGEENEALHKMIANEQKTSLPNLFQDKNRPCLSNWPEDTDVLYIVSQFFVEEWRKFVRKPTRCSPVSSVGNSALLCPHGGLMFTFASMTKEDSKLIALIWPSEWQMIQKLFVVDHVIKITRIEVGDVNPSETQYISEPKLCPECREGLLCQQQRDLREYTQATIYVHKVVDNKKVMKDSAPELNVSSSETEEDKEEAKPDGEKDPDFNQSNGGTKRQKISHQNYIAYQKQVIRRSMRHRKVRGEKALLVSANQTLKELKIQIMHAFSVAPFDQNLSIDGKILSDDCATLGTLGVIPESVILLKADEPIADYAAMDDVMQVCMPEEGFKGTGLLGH
Summary of the method: as §1

USP5 = target: T4, USP5 (UniProt P45974)
T4 sequence (whole entry): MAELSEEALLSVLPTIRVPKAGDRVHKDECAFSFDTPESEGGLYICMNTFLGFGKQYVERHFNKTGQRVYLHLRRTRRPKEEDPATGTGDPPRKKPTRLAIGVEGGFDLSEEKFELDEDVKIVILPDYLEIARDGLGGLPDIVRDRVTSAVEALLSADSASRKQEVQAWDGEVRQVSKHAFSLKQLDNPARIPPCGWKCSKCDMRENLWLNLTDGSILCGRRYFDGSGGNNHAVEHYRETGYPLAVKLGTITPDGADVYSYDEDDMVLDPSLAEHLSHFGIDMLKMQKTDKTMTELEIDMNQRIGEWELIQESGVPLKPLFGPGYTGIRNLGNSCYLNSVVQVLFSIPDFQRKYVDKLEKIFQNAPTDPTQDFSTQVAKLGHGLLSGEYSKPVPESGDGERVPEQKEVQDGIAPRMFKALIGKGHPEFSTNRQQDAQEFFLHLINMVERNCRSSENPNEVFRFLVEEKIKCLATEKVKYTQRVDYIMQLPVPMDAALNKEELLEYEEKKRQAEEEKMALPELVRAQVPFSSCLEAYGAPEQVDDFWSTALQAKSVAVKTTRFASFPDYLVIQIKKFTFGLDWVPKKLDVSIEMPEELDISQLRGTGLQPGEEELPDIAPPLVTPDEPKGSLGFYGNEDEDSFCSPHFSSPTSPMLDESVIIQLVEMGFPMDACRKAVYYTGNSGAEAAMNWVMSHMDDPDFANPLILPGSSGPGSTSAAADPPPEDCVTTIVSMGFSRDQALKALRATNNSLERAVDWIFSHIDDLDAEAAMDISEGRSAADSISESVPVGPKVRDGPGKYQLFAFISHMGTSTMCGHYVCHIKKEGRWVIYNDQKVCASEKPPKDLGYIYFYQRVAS
Summary of the method: as §1

USP54 = USP54 (UniProt Q70EL1)
Summary of the method: as §1

USP7 = USP7 (UniProt Q93009)
Summary of the method: as §1

USP8 = target: T5, USP8 (UniProt P40818)
T5 sequence (whole entry): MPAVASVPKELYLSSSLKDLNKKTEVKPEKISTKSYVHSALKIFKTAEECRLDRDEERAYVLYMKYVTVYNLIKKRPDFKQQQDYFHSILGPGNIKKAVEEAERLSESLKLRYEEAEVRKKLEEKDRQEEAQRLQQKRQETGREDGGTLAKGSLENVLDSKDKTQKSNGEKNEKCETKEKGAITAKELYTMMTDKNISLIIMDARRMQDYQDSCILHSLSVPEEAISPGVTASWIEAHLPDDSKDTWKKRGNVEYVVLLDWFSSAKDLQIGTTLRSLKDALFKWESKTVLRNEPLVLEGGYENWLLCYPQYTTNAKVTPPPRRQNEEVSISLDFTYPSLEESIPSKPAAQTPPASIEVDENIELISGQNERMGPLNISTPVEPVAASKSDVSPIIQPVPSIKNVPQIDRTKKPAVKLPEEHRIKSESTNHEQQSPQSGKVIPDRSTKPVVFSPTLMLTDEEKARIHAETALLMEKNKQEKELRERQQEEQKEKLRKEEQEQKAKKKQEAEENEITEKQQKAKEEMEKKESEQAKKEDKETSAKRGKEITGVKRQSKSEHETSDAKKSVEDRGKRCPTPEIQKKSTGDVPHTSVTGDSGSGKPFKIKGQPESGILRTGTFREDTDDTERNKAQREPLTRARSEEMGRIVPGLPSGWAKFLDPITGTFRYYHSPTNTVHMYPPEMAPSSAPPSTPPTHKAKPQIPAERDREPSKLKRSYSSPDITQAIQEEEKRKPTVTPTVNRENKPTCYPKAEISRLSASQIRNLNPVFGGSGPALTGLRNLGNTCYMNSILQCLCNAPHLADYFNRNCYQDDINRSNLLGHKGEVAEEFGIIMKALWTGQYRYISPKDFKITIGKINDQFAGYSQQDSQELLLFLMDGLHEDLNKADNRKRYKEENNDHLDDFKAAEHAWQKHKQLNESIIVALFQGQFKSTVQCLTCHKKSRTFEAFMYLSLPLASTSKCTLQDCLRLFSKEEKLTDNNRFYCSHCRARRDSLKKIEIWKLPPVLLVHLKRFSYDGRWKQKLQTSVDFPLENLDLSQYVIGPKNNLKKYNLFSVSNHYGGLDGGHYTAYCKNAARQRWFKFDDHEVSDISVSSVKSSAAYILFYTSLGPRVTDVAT
Summary of the method: as §1

Measured: log2 ratio of Biotin-Ahx-Ub-VS probe labelling

Chain of USP7 (Q93009 whole entry, looked up): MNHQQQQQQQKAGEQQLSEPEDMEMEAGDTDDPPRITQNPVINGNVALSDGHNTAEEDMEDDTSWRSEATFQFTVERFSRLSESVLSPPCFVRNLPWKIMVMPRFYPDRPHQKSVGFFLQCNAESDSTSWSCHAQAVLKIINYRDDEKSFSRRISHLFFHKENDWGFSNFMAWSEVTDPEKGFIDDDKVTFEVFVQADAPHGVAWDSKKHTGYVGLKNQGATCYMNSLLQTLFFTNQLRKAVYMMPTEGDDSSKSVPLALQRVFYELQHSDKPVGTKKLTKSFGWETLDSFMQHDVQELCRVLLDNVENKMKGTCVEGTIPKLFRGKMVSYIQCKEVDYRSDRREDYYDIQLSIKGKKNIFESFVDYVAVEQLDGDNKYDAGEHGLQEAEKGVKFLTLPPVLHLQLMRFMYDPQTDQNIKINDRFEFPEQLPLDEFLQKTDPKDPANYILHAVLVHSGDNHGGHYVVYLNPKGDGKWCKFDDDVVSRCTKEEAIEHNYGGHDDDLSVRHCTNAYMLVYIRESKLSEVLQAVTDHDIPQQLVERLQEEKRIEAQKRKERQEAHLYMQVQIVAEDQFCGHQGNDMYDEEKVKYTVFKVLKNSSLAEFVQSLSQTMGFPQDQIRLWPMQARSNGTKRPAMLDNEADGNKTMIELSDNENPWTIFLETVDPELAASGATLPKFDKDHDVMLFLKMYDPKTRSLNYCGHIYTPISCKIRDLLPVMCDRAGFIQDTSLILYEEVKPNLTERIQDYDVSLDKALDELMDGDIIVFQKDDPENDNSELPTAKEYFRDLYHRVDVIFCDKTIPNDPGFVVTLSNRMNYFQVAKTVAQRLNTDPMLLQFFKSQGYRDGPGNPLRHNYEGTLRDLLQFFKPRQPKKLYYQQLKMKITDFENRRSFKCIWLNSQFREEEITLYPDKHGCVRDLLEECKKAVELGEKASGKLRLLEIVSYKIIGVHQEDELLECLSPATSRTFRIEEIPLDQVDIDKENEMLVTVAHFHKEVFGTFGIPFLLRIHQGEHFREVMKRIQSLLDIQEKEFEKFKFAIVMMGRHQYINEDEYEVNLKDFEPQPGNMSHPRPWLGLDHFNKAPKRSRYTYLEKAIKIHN
Chain of USP54 (Q70EL1 whole entry): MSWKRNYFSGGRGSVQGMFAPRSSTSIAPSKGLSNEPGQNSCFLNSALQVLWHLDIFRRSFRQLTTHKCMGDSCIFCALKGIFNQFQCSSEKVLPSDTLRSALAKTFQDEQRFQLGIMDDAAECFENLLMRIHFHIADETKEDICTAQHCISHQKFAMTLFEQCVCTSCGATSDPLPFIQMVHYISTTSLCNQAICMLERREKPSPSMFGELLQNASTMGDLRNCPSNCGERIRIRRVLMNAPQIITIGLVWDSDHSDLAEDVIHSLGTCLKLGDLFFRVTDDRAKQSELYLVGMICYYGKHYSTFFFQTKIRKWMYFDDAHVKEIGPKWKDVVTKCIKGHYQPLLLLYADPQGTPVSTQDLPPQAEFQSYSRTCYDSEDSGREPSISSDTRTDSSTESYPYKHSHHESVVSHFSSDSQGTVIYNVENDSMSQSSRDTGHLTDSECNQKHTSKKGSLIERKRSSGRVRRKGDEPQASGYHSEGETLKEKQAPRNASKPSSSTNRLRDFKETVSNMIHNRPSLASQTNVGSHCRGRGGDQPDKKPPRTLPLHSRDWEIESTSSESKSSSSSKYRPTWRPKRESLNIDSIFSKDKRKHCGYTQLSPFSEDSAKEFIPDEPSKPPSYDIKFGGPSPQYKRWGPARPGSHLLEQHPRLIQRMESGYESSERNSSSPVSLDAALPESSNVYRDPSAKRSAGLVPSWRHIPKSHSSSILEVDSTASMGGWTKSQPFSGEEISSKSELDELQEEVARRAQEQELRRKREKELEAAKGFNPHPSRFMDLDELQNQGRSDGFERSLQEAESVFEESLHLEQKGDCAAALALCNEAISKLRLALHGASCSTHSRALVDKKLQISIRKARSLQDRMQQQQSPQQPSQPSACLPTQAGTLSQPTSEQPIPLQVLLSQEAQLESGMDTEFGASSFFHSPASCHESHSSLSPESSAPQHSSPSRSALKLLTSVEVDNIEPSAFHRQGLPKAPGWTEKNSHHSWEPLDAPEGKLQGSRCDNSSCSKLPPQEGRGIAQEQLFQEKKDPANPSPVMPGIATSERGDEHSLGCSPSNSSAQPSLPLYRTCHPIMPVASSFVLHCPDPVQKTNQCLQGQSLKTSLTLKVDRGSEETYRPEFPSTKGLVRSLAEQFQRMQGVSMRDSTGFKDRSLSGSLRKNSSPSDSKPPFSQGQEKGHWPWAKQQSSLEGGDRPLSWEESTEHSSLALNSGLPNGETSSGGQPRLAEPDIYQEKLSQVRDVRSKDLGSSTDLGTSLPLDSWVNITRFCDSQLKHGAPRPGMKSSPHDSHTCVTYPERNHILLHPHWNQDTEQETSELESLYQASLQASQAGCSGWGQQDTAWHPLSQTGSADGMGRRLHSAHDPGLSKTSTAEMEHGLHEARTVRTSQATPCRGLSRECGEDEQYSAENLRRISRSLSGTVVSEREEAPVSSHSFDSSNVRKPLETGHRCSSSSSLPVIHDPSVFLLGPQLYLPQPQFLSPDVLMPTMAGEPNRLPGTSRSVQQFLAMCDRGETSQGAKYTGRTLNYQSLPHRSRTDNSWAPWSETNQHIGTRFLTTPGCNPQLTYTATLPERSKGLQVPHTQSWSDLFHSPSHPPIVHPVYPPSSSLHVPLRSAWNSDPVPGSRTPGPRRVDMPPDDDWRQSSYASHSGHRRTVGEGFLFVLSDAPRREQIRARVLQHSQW
Chain of USP46 (P62068 whole entry): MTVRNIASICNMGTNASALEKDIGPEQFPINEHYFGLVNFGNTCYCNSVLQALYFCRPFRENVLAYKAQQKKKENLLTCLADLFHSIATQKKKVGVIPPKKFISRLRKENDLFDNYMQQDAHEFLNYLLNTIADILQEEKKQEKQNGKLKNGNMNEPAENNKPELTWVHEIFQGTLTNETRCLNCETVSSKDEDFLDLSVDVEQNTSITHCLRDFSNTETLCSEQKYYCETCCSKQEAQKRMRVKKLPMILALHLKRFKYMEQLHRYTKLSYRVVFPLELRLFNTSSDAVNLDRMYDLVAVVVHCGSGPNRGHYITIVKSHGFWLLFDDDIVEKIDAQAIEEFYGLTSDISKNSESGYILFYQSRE

N#Cc1cnn(-c2ccccc2)c1NC(=O)CCl
inactive: USP42 -0.0771 | USP46 -0.0464 | USP47 -0.263 | USP48 -0.451 | USP5 -0.203 | USP54 0.718 | USP7 -0.45 | USP8 -0.512
